# A selection: hits, their analogues and other compounds. The true share with any hit is near 5.9%.
# TGFb SMAD3 inh: blocks TGF-b signaling; Potency, µM (doses to about 46.1 µM), without a hit: top-dose activity, negative = inhibition, actives largely listed as inhibitors; 1.2% of 410,000 active; HepG2 CAGA-GFP TGF-b/SMAD3 reporter, GFP fluorescence, 18 h; TGF-beta stimulated, 500 pg/mL final; AID 588855; also: % is scaled to controls: 0 for no effect and ±100 for the full control effect; nearly all actives have a fitted effect of over 65% in size
#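 TGF-beta reporter screen: HEPG2 CAGA-GFP, 1% FBS, 500 pg/mL TGF-beta final, 18 h; per-cell GFP summed per well; curves fitted and categorized by class.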
# ATXN2 expr inh: ATXN2 expression inhibition; HEK-293 ATXN2-luciferase reporter, luminescence, 24 h; Potency, µM (doses to about 57 µM), without a hit: at the highest dose activity change, negative = inhibition, actives largely listed as inhibitors; 0.72% of 360,000 active; AID 1745845; also: % is scaled to controls: 0 for no effect and ±100 for the full control effect; nearly all actives have a fitted effect of over 55% in size
#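 qHTS (up to 57 uM final) was run with 24 h compound exposure of reporter cells at 37 °C. Each well was multiplexed: SteadyGlo luminescence measured ATXN2-luciferase expression after a fluorogenic Gly-Phe-AFC viability readout (25 uM final).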
# ATXN viability: reduces viability in counter-screen for ATXN expression inhibitors | S2 cells (HEK-293 line with an ATXN2-luciferase reporter) viability, CellTiter-Fluor protease fluorescence, 24 h | Potency, µM (doses to about 56.7 µM), most hits filed as cytotoxic | 0.49% of 400,000 active; also: nearly all actives have a fitted effect of over 40% in size
# KB-3-1 tox: kills parental KB-3-1 adenocarcinoma cells. KB-3-1 viability, CellTiter-Glo ATP luminescence, 72 h. Potency, µM (series often up to 46.1 µM), hits mostly cytotoxic. 1.4% of 400,000 active. AID 1347075; also: % is scaled to controls: 0 for no effect and ±100 for the full control effect; nearly all actives have a fitted effect of over 60% in size
#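 KB-3-1 parental drug-naive adenocarcinoma cells in DMEM/10% FBS, incubated 72 h at 37 C with pin-transferred compounds across a concentration series. Viability by CellTiter-Glo luminescence; concentration-response curves fitted after normalization.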
# HepG2 viability: HepG2 cytotoxicity, counter-screen for TGF-b inhibitors; HepG2 CAGA-GFP viability, ATP luminescence, 18 h; Potency, µM (titrated, usually from 46.1 µM), without a hit: at the highest dose activity change, negative = cytotoxicity, usual class: cytotoxic; 0.76% of 410,000 active; AID 588856
#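 CellTiter-Glo luminescence gave cytotoxicity after 18 hours at 37 degrees C. The cells were HepG2 CAGA-GFP in 1% FBS DMEM, stimulated with 500 pg/mL TGF-beta after compound addition. %Activity was normalised to no-cell wells (complete cell-killing) and DMSO (no toxicity), and curves were fitted and classified.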
# KB-V1 MDR tox: KB-V1 MDR subline cytotoxicity | KB-V1 MDR cells viability, CellTiter-Glo, 72 h | Potency, µM (highest dose often 46.1 µM), usual class: cytotoxic | 3.4% of 400,000 active; also: % is scaled to controls: 0 for no effect and ±100 for the full control effect; nearly all actives have a fitted effect of over 60% in size
#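 Cytotoxicity toward P-gp-expressing KB-V1 cells was determined as loss of CellTiter-Glo luminescence after 72 h at 37 degrees C. Compounds were tested in quantitative HTS format across a concentration range, with curves fitted to normalized data.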
# * hit, by the source's call; i = inactive; ? = inconclusive; . = no result shown; ! = not active in a repeat. Calls follow the shape of the dose curve; as a rule, active = well fitted curve in the direction sought with a large enough effect; inconclusive = small, poorly fitted or top-dose-only effect, or another doubt; inactive = no such curve, though single readings can be large; an effect the other way counts as inactive or inconclusive. Potency is read from the fitted curve at half-maximal effect.
SMILES,TGFb SMAD3 inh,ATXN2 expr inh,ATXN viability,KB-3-1 tox,HepG2 viability,KB-V1 MDR tox
Cc1ccccc1-c1nnc(C2CCN(S(=O)(=O)c3ccc(Cl)cc3)CC2)o1,-14.8%,?,3.55µM*,i,-40.0%,i
Cc1ccn(-c2ccc(-c3ncco3)cc2)c(=O)c1-c1ccc2nc(N)ncc2c1,.,-12.9%,.,.,.,.
O=C(O)c1ccc(COc2ccc(CO)cc2Cl)cc1,-0.3%,4.6%,i,i,-4.8%,i
COc1ccc(OC)c(NC(=O)c2c(NCc3cccs3)sc3c2CCCC3)c1,15.8µM*,.,.,.,-29.9%,.
O=[N+]([O-])c1nc2ccccc2[nH]1,?,11.6%,i,?,5.1%,18.4µM*
O=C(NC(c1ccc(F)cc1)c1ccc2ccccc2n1)C1CCN(CCOc2ccc(Cl)cc2Cl)CC1 (stereo not given),?,?,.,?,11.2µM*,?
Cc1ccc(N2CCN(S(=O)(=O)c3ccc(F)c(C(=O)Nc4ccc(Cl)cc4Cl)c3)CC2C)cc1 (stereo not given),9.0%,.,.,.,-3.8%,.
Cc1noc(C)c1CSCC(=O)Nc1cc(C(F)(F)F)ccc1N1CCOCC1,-16.3%,4.1%,i,i,-23.8%,3.66µM*
c1ccc(CSc2ccc(-c3ccc4c(c3)OCO4)nn2)cc1,-4.8%,-5.7%,i,16.4µM*,-66.5%,i
O=C(COc1cccc2cccnc12)Nc1cccc(S(=O)(=O)N2CCCC2)c1,-1.0%,-13.9%,i,i,4.1%,?
O=C(Cn1cnc([N+](=O)[O-])c1)c1ccc(Cl)cc1,-2.2%,7.7%,i,i,-0.4%,?
CCOC(=O)Cn1c(=N)n(CCOc2ccc3ccccc3c2)c2ccccc21,11.2µM*,-23.2%,?,i,-100.3%,i
COc1ccc(NC(=O)c2sc3nc(C)c(C(=O)Nc4ccc(C)cc4C)c(-c4sccc4C)c3c2N)cc1,1.5%,-7.1%,i,i,3.6%,i
CCC(Cn1nnc2ccccc2c1=O)NC(=O)Nc1ccccc1OC (stereo not given),-23.0%,11.5%,i,i,4.0%,i
CCN1c2ccccc2NC2C1C(C(C)=O)C(=O)N2c1ccc(Cl)cc1 (stereo not given),44.5%,-36.8%,i,i,-33.2%,i
O=[N+]([O-])/C=C/c1cc2ccccc2[nH]1,?,.,?,i,20µM*,i
COc1ccc(-c2nc3c(C(=O)NCCN(C)C)cccc3c3ccccc23)cc1,0.0%,0.0%,?,?,17.8µM*,2.31µM*
Cc1ccc(Cn2c(C(=O)O)c(CNCc3ccc(OC(C)C)cc3)c3ccc(C)cc32)cc1,?,?,.,?,-106.0%,i
COc1ccc(C2CC(c3cccs3)=NN2C(=O)CCl)cc1OC (stereo not given),10µM*,12.6µM*,11.2µM*,?,7.08µM*,?
O=C(CCS(=O)(=O)c1ccccc1)Nc1ncc([N+](=O)[O-])s1,15.8µM*,-5.0%,i,?,-58.3%,?
CCOC(=O)[C@]12CCC=C1N(Cc1cccc3ccccc13)C(=O)[C@H](CC(=O)NCCc1ccccc1OC)C2,.,-23.0%,?,?,.,14.6µM*
COc1ccc(S(=O)(=O)Nc2ccc(O)c(Sc3ncn[nH]3)c2)cc1,1.0%,6.1%,i,i,0.3%,i
O=C(NCc1cccnc1)c1ccc([N+](=O)[O-])o1,?,.,?,i,-55.6%,23.1µM*
Cc1ccc(S(=O)(=O)N(CC(=O)N/N=C/c2ccco2)c2cc(Cl)cc(Cl)c2)cc1,?,-28.0%,i,i,5.8%,18.4µM*
Cc1oc2ccc(O)c(CN(C)Cc3ccccc3)c2c1C(=O)Nc1cccc(C(F)(F)F)c1,?,.,.,.,10µM*,.
SMILES,TGFb SMAD3 inh,ATXN2 expr inh,ATXN viability,KB-3-1 tox,HepG2 viability,KB-V1 MDR tox
Cc1ccc(/C=N/NC(=O)c2ccc3c(c2)OCCO3)s1,-1.1%,-8.5%,?,20.6µM*,-13.0%,?
CCCOC(=O)/C(=C\c1ccc([N+](=O)[O-])o1)NC(=O)c1ccccc1,?,-28.4%,?,?,-57.7%,?
COc1cccc(-c2nc(S(=O)(=O)c3ccc(C)cc3)c(N3CCCCC3)o2)c1,-23.8%,-5.1%,i,i,-29.8%,i
Cc1ccc(C)c(N2CCN(CCCNC(=O)Cn3cc4c(n3)CCCCC4)CC2)c1,?,?,?,?,-105.2%,20.6µM*
CC(=O)O[C@@H]1[C@@H](O)[C@@H](O)[C@H](Oc2c(-c3ccc(O)cc3)oc3c(CC=C(C)C)c(O)cc(O)c3c2=O)O[C@H]1C,?,?,?,i,-71.9%,i
COc1ccc(NC(=O)c2cc(-c3ccc(C)o3)nc3ccccc23)cc1OC,4.1%,39.7%,i,?,-72.2%,16.4µM*
O=c1oc2ccccc2c(Nc2cc3ccccc3cc2O)c1[N+](=O)[O-],?,-27.3%,?,14.6µM*,-17.4%,?
COc1cccc(CNC(=O)Cn2nc3c(cc2=O)CCCC3)c1OC,-5.6%,.,.,.,-10.6%,.
CCOC(=O)c1sc(NC(=O)Nc2ccccc2Cl)cc1C,?,-15.0%,?,?,-44.6%,20.6µM*
CC(C)(C)OC(=O)CN(Cc1ccc(Cl)cc1)Cc1ccc([N+](=O)[O-])s1,.,-18.9%,.,.,.,.
CC(=O)Nc1ccc(NC(=O)C2Cc3ccccc3N2C(=O)c2ccccc2)cc1 (stereo not given),-11.5%,3.5%,i,i,4.3%,i
CCN(CC)C(=O)C1=C(C)N(Cc2ccc(C(C)(C)C)cc2)C(=O)C(CC(=O)NCc2ccco2)C1 (stereo not given),10.1%,?,i,i,-8.6%,?
Cc1ccc(S(=O)(=O)/N=C2\C=C(NS(=O)(=O)c3ccccc3)C(=O)c3ccccc32)cc1,?,-31.0%,20µM*,i,-40.0%,i
CN(C)S(=O)(=O)c1ccc(N2CCN(S(=O)(=O)c3ccc(F)cc3)CC2)c(Cl)c1,?,-33.0%,i,?,-57.5%,5.8µM*
Cn1cc(CNC(=O)c2cc(COc3ccc4c(c3)CCCC4)on2)cn1,0.0%,1.3%,?,.,-26.5%,.
Cc1nn(-c2ccccc2)c2c1N(CC(=O)N1CCN(c3ccccc3F)CC1)C(=O)CS2,?,-14.0%,i,i,-23.9%,i
Cc1ccc(Cn2c(-n3nc(C)cc3C)nc3c2c(=O)[nH]c(=O)n3C)cc1,2.1%,2.3%,i,i,-11.1%,i
COc1ccc(N2C(=O)[C@@H]3C[C@H]2CN3Cc2cccn2-c2ccc(Cl)cn2)c(C)c1,.,.,i,.,.,.
O=C(N/C(=C\c1cccs1)C(=O)N1CCCCCC1)c1ccccc1,0.1%,-17.5%,i,i,4.4%,i
